Active and inactive are the calls of the source.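 Rule for the calls: active = compounds killing one labelled cell type while sparing the other, by normalised counts and ratio limits, not self-fluorescent; inactive = the rest.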
Test: EMT-state selective cytotoxicity in co-culture – imaging, PC-3E GFP, TEM4-18 mCherry, primary screen (AID 1345086);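 note: cells exposed to compound for 72 h before imaging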;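 for red/green cell ratio (normalised): normalised mesenchymal count divided by normalised epithelial count so high means epithelial killing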
Settings: PC-3E GFP / TEM4-18 mCherry co-culture, imaging cell counts, at 1 µM; for red/green cell ratio (normalised): actives lie on both sides, counts scaled to control wells, 1 = unselective
[1] = measured here: epithelial PC-3E GFP cell survival
[2] = measured here: mesenchymal TEM4-18 mCherry cell survival

Row | SMILES | red/green cell ratio (normalised) | normalised cell number [1] | normalised cell number [2]
1 | C=C1[C@@H](C)C2[C@H](Cc3c[nH]c4ccccc34)NC(=O)[C@]23C(=O)/C=C/C(=O)[C@H](O)/C(C)=C/[C@@H](C)C/C=C/[C@H]3[C@@H]1O (stereo not given in full) | 0.87 (inactive) | 1.25 | 1.09
2 | CO[C@H]1/C=C/O[C@@]2(C)Oc3c(C)c(O)c4c(O)c(c(/C=N/N5CCN(C)CC5)c(O)c4c3C2=O)NC(=O)/C(C)=C\C=C\[C@H](C)[C@H](O)[C@@H](C)[C@@H](O)[C@@H](C)[C@H](CC(C)=O)[C@@H]1C | 0.98 (inactive) | 1.05 | 1.03
3 | O=C(O)[C@@H](S)[C@@H](S)C(=O)O | 1.16 (inactive) | 0.95 | 1.1
4 | OC[C@H]1O[C@H](OCCCc2ccc(O)cc2)[C@H](O)[C@@H](O)[C@@H]1O | 1.19 (inactive) | 0.9 | 1.07
5 | O=C(O)C1CCN(C(=O)OCc2ccccc2)CC1 | 1.04 (inactive) | 0.9 | 0.94
6 | O=C(O)C(O)C(O)C(O)C(O)C(=O)O (stereo not given) | 1.01 (inactive) | 1.04 | 1.05
7 | C=CC(C)(C)c1[nH]c2ccccc2c1C1=C(OC)C(=O)C(c2c(C(C)(C)C=C)[nH]c3ccccc23)=C(OC)C1=O | 0.88 (inactive) | 1.23 | 1.08
8 | COC(=O)C[C@@H]1C2(C)C(=O)[C@@H](CC3=C4CC(=O)O[C@@H](c5ccoc5)[C@]4(C)CCC32)[C@H](OC(C)=O)C1(C)C (stereo not given in full) | 1.06 (inactive) | 0.96 | 1.02
9 | CC(=O)OCC1O[C@@H](OC(C)=O)C(NC(=O)OCc2ccccc2)[C@@H](OC(C)=O)C1OC(C)=O (stereo not given in full) | 0.94 (inactive) | 1.16 | 1.09
10 | COc1c(N2CC[C@@H](CN)C2)c(F)cc2c(=O)c(C(=O)NO)cn(C3CC3)c12 | 1.1 (inactive) | 1.04 | 1.15
11 | O=C(NCc1ccccc1)C1O[C@H](NCc2ccccc2)[C@@H](O)[C@@H](O)C1O (stereo not given in full) | 1.04 (inactive) | 1.09 | 1.13
12 | Nc1nc(=S)c2ncn(C3O[C@H](CO)[C@@H](O)[C@H]3O)c2[nH]1 (stereo not given in full) | 0.83 (inactive) | 1.02 | 0.85
13 | C=C(C)C#CC1=C[C@@H](O)[C@@H]2O[C@]2([C@H](O)C=C(C)C)[C@@H]1O | 0.95 (inactive) | 0.96 | 0.91
14 | CC(=O)C(C)(C)[C@H]1OC2CC[C@@]3(C)[C@@](O)(CC[C@H]4Cc5c([nH]c6ccccc56)[C@@]43C)C2=CC1=O (stereo not given in full) | 0.87 (inactive) | 1.15 | 1
15 | Cc1oc(=O)c2c(O)cc(O)c(C)c2c1C | 1.03 (inactive) | 1.11 | 1.14
16 | C[C@@H]1C[C@@H](O)[C@@H](O)CO1 | 1.05 (inactive) | 0.91 | 0.96
17 | C[C@@H]1C=C2C=C[C@@](C)(O)[C@](C)(C(=O)CCO)[C@H]2[C@@H](O)C1 | 0.85 (inactive) | 1.08 | 0.91
18 | C[C@@]1(N)CCCCCN(c2c(F)cc3c(=O)c(C(=O)O)cn(C4CC4)c3c2Cl)C1 | 1.03 (inactive) | 0.97 | 1
19 | OC[C@H]1O[C@@](CO)(O[C@@H]2O[C@H](CO)[C@@H](O)[C@H](O)[C@H]2O)[C@@H](O[C@@H]2O[C@H](CO)[C@@H](O)[C@H](O)[C@H]2O)[C@@H]1O | 0.9 (inactive) | 1.13 | 1.01
20 | COC(=O)[C@@H](C)Oc1ccc(O)cc1 | 1.27 (inactive) | 0.93 | 1.18

Row | SMILES | red/green cell ratio (normalised) | normalised cell number [1] | normalised cell number [2]
21 | C[C@H]1[C@H]2CCC3C4CC=C5C[C@@H](N(C)C)CC[C@]5(C)C4CC[C@@]32CN1C (stereo not given in full) | 0.93 (inactive) | 0.89 | 0.83
22 | O=C(N[C@@H](Cc1ccc(O)cc1)C(=O)O)OCc1ccccc1 | 0.96 (inactive) | 1.09 | 1.04
23 | O=C1C=CC2(Oc3cccc4cccc(c34)O2)[C@H]2[C@H]1[C@@H](O)C=C[C@H]2O | 0.98 (inactive) | 1.06 | 1.04
24 | O=C(NCC1O[C@@H](OC2C(NC(=O)c3ccccc3)C[C@@H](NC(=O)c3ccccc3)[C@H](OS(=O)(=O)O)[C@H]2OC2OC(COS(=O)(=O)O)C(OC3OC(CNC(=O)c4ccccc4)[C@@H](OS(=O)(=O)O)[C@H](OS(=O)(=O)O)[C@H]3NC(=O)c3ccccc3)C2OS(=O)(=O)O)[C@H](NC(=O)c2ccccc2)[C@@H](OS(=O)(=O)O)C1OS(=O)(=O)O)c1ccccc1 (stereo not given in full) | 0.97 (inactive) | 0.96 | 0.93
25 | c1ccc(OCC2CCNC2)cc1 (stereo not given) | 0.83 (inactive) | 1.17 | 0.97
26 | O=C[C@H](O)[C@@H](O)[C@H](O)CO | 0.99 (inactive) | 0.97 | 0.97
27 | CC#C[C@]1(O)CCC2C3CCC4=CC(=O)CCC4=C3[C@@H](c3ccc(N(C)C)cc3)C[C@@]21C (stereo not given in full) | 1 (inactive) | 1.09 | 1.09
28 | COc1c(N2CC[C@@H](CN)C2)c(F)cc2c(=S)c(C(=O)O)cn(C3CC3)c12 | 1.12 (inactive) | 1.08 | 1.2
29 | Cc1cc(O)c(C(=O)c2c(O)cccc2O)c(C(=O)O)c1 | 0.99 (inactive) | 1.15 | 1.14
30 | COc1cc(O)c2c(c1)C(=O)C1=C(C2=O)C(OC)OC1 (stereo not given) | 1.02 (inactive) | 0.9 | 0.92
31 | O=C(O)c1ccc([C@H](O)c2ccccc2)cn1 | 1.05 (inactive) | 1.03 | 1.09
32 | COC(=O)C[C@@H]1C2(C)C(=O)[C@@H](CC3=C4C=C(OC)O[C@@H](c5ccoc5)[C@]4(C)CCC32)[C@H](O)C1(C)C (stereo not given in full) | 1.13 (inactive) | 0.99 | 1.12
33 | OCCN1C[C@H](O)[C@@H](O)C(O)C1CO (stereo not given in full) | 1.19 (inactive) | 1.01 | 1.21
34 | O=C(NCC[C@H](O)C(=O)O)OCc1ccccc1 | 1.04 (inactive) | 1.09 | 1.14
35 | COC(=O)NC1[C@@H](O)C(O)C(CO)O[C@H]1Sc1ccccc1 (stereo not given in full) | 0.91 (inactive) | 1.06 | 0.96
36 | CCCCCCCCC[C@H]1O[C@]2(O)CC[C@H](O)[C@]2(O)[C@@H]1O | 0.97 (inactive) | 0.93 | 0.91
37 | O=C(NCC1O[C@@H](OC2C(NC(=O)OCc3ccccc3)C[C@@H](NC(=O)OCc3ccccc3)[C@H](OC3OC(COS(=O)(=O)O)[C@@H](OS(=O)(=O)O)[C@H](NC(=O)OCc4ccccc4)[C@H]3OS(=O)(=O)O)[C@H]2OS(=O)(=O)O)[C@H](OS(=O)(=O)O)[C@@H](OS(=O)(=O)O)C1OS(=O)(=O)O)OCc1ccccc1 (stereo not given in full) | 1.03 (inactive) | 0.88 | 0.91
38 | CC1(C)CC[C@]2(C(=O)O)CC[C@]3(C)C(=CCC4[C@@]5(C)CC[C@H](O)[C@@](C)(CO)C5CC[C@]43C)C2C1 (stereo not given in full) | 0.94 (inactive) | 1.05 | 0.98
39 | CCCc1oc(=O)cc(OC)c1CO | 0.86 (inactive) | 1.2 | 1.03
40 | O=C1CC[C@]23/C=C/C(=O)NCCCCNCCCNC(=O)/C=C/c4ccc(c2c4)O[C@@H]3C1 | 0.81 (inactive) | 1.1 | 0.89

Row | SMILES | red/green cell ratio (normalised) | normalised cell number [1] | normalised cell number [2]
41 | C[C@]12CCC3c4ccc(OC(=O)c5ccccc5)cc4CCC3C1CC[C@@H]2O (stereo not given in full) | 1.1 (inactive) | 1 | 1.1
42 | COC(=O)c1cn(C2CC2)c2c(OC)c(F)c(F)c(N)c2c1=O | 1.1 (inactive) | 0.97 | 1.07
43 | COC(=O)/C(=C1\OC(=O)C(c2ccccc2)=C1O)c1ccccc1 | 1.05 (inactive) | 1.05 | 1.11
44 | CCC[C@H]1Cc2cc3c(-c4c(O)cc(O)c5c(O)c6c(cc45)C[C@H](CCC)OC6=O)c(O)cc(O)c3c(O)c2C(=O)O1 | 0.9 (inactive) | 0.85 | 0.77
45 | Nc1nc2c(c(=O)[nH]1)NC(CNc1ccc(C(=O)NC(CCC(=O)O)C(=O)O)cc1)=CN2 (stereo not given) | 0.83 (inactive) | 1.19 | 0.99
46 | COC(=O)C12C(C(C)=O)OC(CC(O)C1O)C2C (stereo not given) | 0.97 (inactive) | 1.04 | 1.01
47 | CC(C)CCCC(C)[C@H]1CCC2C3C=CC4=CC(=O)CC[C@]4(C)C3CC[C@@]21C (stereo not given in full) | 0.99 (inactive) | 0.94 | 0.93
48 | Cc1c(O)c(O)cc2oc3cc(O)cc(O)c3c(=O)c12 | 1.06 (inactive) | 1.06 | 1.12
49 | CC1=C2[C@](C)(C=CC1=O)C[C@H](O)[C@H]1[C@H](C)C(=O)O[C@]21C | 1.06 (inactive) | 1.09 | 1.15
50 | CCC(C)[C@H]1O[C@]2(C=C[C@@H]1C)C[C@@H]1C[C@@H](C/C=C(\C)[C@@H](OC3C[C@H](OC)C(O[C@H]4C[C@H](OC)[C@@H](O)[C@H](C)O4)[C@H](C)O3)[C@@H](C)/C=C/C=C3\COC4[C@H](OC)C(C)=C[C@@H](C(=O)O1)[C@]34O)O2 (stereo not given in full) | 0.83 (inactive) | 1.13 | 0.93
51 | OCC(O)C(O)C(O)C(O)C(O)CO (stereo not given) | 0.95 (inactive) | 0.96 | 0.91
52 | COc1cc([C@@H]2c3cc4c(cc3[C@H](O)C3COC(=O)[C@H]32)OCO4)cc(OC)c1OC (stereo not given in full) | 1.4 (inactive) | 0.16 | 0.22
53 | O=C(O)C(O)[C@H](O)[C@H](O)[C@H](O)[C@H](O)CO (stereo not given in full) | 1.28 (inactive) | 1.07 | 1.37
54 | O=C(O)CCc1ccccc1O | 0.97 (inactive) | 1.1 | 1.07
55 | CC1CC(O)C2C=CC(CC(=O)O1)O2 (stereo not given) | 0.76 (inactive) | 0.7 | 0.53
56 | COC(=O)[C@@H]1OC(=O)C2OC23[C@@]1(C)CCC1[C@@]2(C)CCC(=O)C(C)(C)C2C[C@@H](OC(C)=O)[C@]13C (stereo not given in full) | 1.04 (inactive) | 1.06 | 1.11
57 | CC(C)c1c(O)ccc2c1CCC1C(C)(C)CCC[C@]21C (stereo not given in full) | 0.99 (inactive) | 1.08 | 1.07
58 | C[C@@H](O)[C@H]1C(=O)N2C(C(=O)O)=C(SC3CN[C@H](C(=O)N(C)C)C3)[C@H](C)[C@H]12 (stereo not given in full) | 1.01 (inactive) | 0.98 | 0.99
59 | O=C1N[C@@H]2[C@@H](Sc3ccccc3)OC(CO)C(O)[C@@H]2O1 (stereo not given in full) | 0.97 (inactive) | 1 | 0.97
60 | O=C(O)C(c1ccccc1)c1ccccc1 | 1.12 (inactive) | 1.01 | 1.13

— PubChem BioAssay
